Reference: PubChem BioAssay AID2384 (Southern Research Specialized Biocontainment Screening …, 2010)
The whole screen tested about 2,300 compounds, of which about 1,100 (48%) were called active. So high a share suggests a set chosen from earlier hits. This is one part of the list. Measured potencies and affinities stand elsewhere. Unmarked numbers belong to inactive results. The rule behind the calls is not given here.

Assay: inhibitors in S. typhi counter-screen strain, dose response, counter-screen for PhoP regulon inhibitor project, fluorescence, 4 h (AID 2384)
Conditions: S. typhi GFP reporter counter-screen; series mostly up to 150 µM; inhibition: at the top concentration

Compound | inhibition [%]
CCNc1nc(N)nc(Oc2ccc(OCCOc3ccc(Cl)cc3Cl)nn2)n1 | -7.02
COc1cc(/C=C/C(=O)O)cc2c1OCCO2 | 1.36
CCCC(CCC)C(=O)NCCN1CCOCC1 | 9.01
CCn1nccc1C(=O)Nc1cc(Cl)cc(Cl)c1 | 16.1
CCOC(=O)/C=C1/N(C)c2ccccc2C1(C)C | -0.1
O=Cc1ccc(O)cc1O | 12.6
CCCOc1ccc(-c2cn3ccccc3n2)cc1 | 27.4
Cc1ccc(-c2noc(CN3CCCCC3)n2)cc1 | -23.5
Cc1ccc2nsnc2c1S(=O)(=O)NCc1ccc2c(c1)OCO2 | -30.8
Cc1[nH]nc2c1C(c1ccc(-c3ccccc3C#N)o1)C(C#N)=C(N)O2 (configuration not stated) | -6.53
COc1ccc(NC(=O)CN(C)S(=O)(=O)c2ccc(Cl)cc2)cc1Cl | -14.6
O=C(NCc1cccnc1)c1ccc(COc2ccc(Cl)cc2)cc1 | -28.3
Cn1cc(S(=O)(=O)NCC2CCCO2)c(=O)n(C)c1=O (configuration not stated) | 19.2
C[C@]1(OC(=O)/C=C/c2ccccc2)C[C@@H](O)[C@]2(O)C=CO[C@@H](O[C@@H]3O[C@H](CO)[C@@H](O)[C@H](O)[C@H]3O)[C@@H]21 | 6.78
O=C(/C=C/c1ccccc1)NNC(=O)c1ccco1 | -2.38
O=C(/C=C/c1ccco1)NC(=S)Nc1cccc(-c2nc3ccccc3o2)c1 | -13.3
CC(=O)c1cccc(NC(=S)NNC(=O)c2ccco2)c1 | 21.6
O=C(NC(=S)Nc1c(F)cc(F)cc1Br)c1ccc2c(c1)OCCO2 | -19
COc1ccc(C(C(=O)Nc2ccc(C(C)C)cc2)N(Cc2ccco2)C(=O)CC2NC(=O)NC2=O)cc1 (configuration not stated) | -0.89
Nc1nc(=S)c2[nH]cnc2[nH]1 | 32.3
COc1ccc(C2C3=C(CC(C)(C)CC3=O)Nc3cc4c(cc32)OCO4)cc1 (configuration not stated) | -48.3
O=C(CSc1ccccc1)N1CCC(N2CCC(C(=O)N3CCCC3)CC2)CC1 | -12.2
C[C@@H](C(=O)NC1CCCC1)N1C(=O)N2CCc3c([nH]c4ccccc34)[C@@]2(C)C1=O | -17.4

Compound | inhibition [%]
CCOC(=O)c1cccc(NC(=O)C2CCC(CNc3c(N4CCOCC4)c(=O)c3=O)CC2)c1 (configuration not stated) | -22.3
O=C(C[n+]1cn(C(F)F)c2ccccc21)c1ccc(Br)cc1 | -14.8
CCc1ccc(C(=O)CC2(O)C(=O)N(CN3CCOCC3)c3ccccc32)cc1 (configuration not stated) | 13.2
CCN1CCN(C2=C(NS(=O)(=O)c3ccc(Br)cc3)C(=O)c3ccccc3C2=O)CC1 | 17.3
O=C(c1cccs1)N1CCC(N2CCN(c3ccccc3)CC2)CC1 | -17.6
CCN1CCN(c2cc(C)c3cc(NC(=S)N4CCN(c5ccccc5F)CC4)ccc3n2)CC1 | 35.7
CC(=O)C1=C(O)C(=O)N(CCN2CCOCC2)C1c1ccccc1 (configuration not stated) | 10.7
COc1ccc(C(=O)N2CCN(C(=O)Cc3ccccc3)CC2)cc1OC | -1.09
Cn1c(=NC(=O)COc2ccccc2)sc2cccc(F)c21 | 0.24
Cc1cc(NC(=O)/C=C/C(=O)N(c2ccccc2C)C(C(=O)NC2CCCC2)c2ccc(F)cc2)no1 (configuration not stated) | 6.86
CC(=O)c1c(N2CCN(c3cccc(Cl)c3)CC2)nc(=S)n(-c2ccccc2)c1C | -38.1
O=C(COc1ccc(Cl)cc1)Nc1cccc(-c2ccc3nncn3n2)c1 | -14.3
O=C(Cc1ccccc1)NCC(=O)Nc1cccc(Cl)c1 | 6.95
NC(=O)SCC(=O)Nc1ccc(Cl)c(Cl)c1 | 32
Cc1cnc(C(=O)OCC(=O)Nc2cccc(Cl)c2)cn1 | 0.83
CCc1cccc(NC(=O)CSC2=NS(=O)(=O)c3ccccc32)c1 | 7.63
O=C(Nc1ccc(Cl)cc1)N1CCOC12CCC1(CC2)OCCO1 | 7.84
CCOC(=O)c1ccc(NC(=O)CSC(=S)N2CCOCC2)cc1 | -22.6
Cc1ccc(NC(=O)c2cc(NC(=O)CCCC(=O)O)ccc2Cl)cc1Cl | -19.6
O=C(Cn1nc(Cc2ccncc2)c2ccccc2c1=O)Nc1cccnc1Cl | 2.79
CCCN(C(=O)CSc1nc2ccccc2n1CC)C1CCS(=O)(=O)C1 (configuration not stated) | 28.5
O=C(Nc1ccc2c(c1)OCCO2)C1CCCN1C(=O)Nc1ccc(F)cc1 (configuration not stated) | -2.19
Clc1ccc(Cn2cccc2C2=NCCO2)cc1 | -22.6

Compound | inhibition [%]
c1cnc2nc(-c3ccc4c(c3)OCO4)cn2c1 | -13.7
COc1ccc(-c2nnc(SC(C)C(=O)Nc3nccs3)n2Cc2ccccc2)cc1OC (configuration not stated) | -3.63
CN(C)C(=O)CSc1nnc(Cc2ccc([N+](=O)[O-])cc2)o1 | -7.9
COc1ccc(N(CC(=O)N2c3ccccc3CC2C)S(=O)(=O)c2c(C)noc2C)cc1 (configuration not stated) | -2.81
Cc1oc(/N=C/c2ccc(O)cc2O)c(C#N)c1C | -15.2
O=C(N/N=C/c1ccc(O)cc1O)C(=O)N/N=C/c1ccc(O)cc1O | -70.2
CCOC(=O)c1[nH]c2ccc(Cl)cc2c1NC(=O)c1nonc1C | -11.4
Cc1ccc(/C=N/NC(=O)Cc2cccn2C)cc1 | 6.57
Cc1cc(Cl)ccc1OCC(=O)N/N=C/c1ccncc1 | 26
O=C(N/N=C/c1ccc(N2CCOCC2)cc1)c1ccc(O)cc1 | 20.5
CN(CC(=O)Nc1ccc(F)c(F)c1F)c1cnccn1 | 30.9
C[C@@H](NC(=O)[C@@H]1Cc2ccccc2CN1)C(=O)NCC1CCCO1 (some centres not stated) | -13
CCCOc1ccc(C2C(C(=O)c3ccc(C)o3)=C(O)C(=O)N2CCCn2ccnc2)cc1 (configuration not stated) | 2.87
C=CCNc1nc(-c2ccccc2)nc(-n2ccnc2)n1 | -14.9
c1ccc2c(c1)CCN(c1nc3ccccc3n3cnnc13)C2 | -15.8
CC1(NC(=O)NCCCCCCNC(=O)NC2(C)CCS(=O)(=O)C2)CCS(=O)(=O)C1 (configuration not stated) | -10.2
O=c1[nH]n(-c2ccccc2)c(=O)c2ccccc12 | 3.81
O=c1c2ccccc2[nH]c2ccc(F)cc12 | 4.1
COc1ccc(N=Cc2c(O)n(CC3CCCO3)c(=O)[nH]c2=O)cc1 (configuration not stated) | 9.18
Cc1cccc(N2CCN(C(=O)C3CCN(c4nnc(-n5cccc5)s4)CC3)CC2C)c1 (configuration not stated) | -25.6
Cc1nn(C)c(C)c1NC(=O)c1ccc(S(=O)(=O)N(C)C)cc1 | 4.22
CC(C)(C)Nc1c2ccccc2nc2ccccc12 | 32.2
COc1ccccc1Nc1cc(C(=O)NCc2cccnc2)c2ccccc2n1 | -19.1

Compound | inhibition [%]
Cc1cc(-c2nc3ccccc3o2)c2ccccc2n1 | 0.36
CC(=O)c1sc2nc(=O)c(C)nn2c1C | -20.6
CCOC(=O)C(CC)Sc1ccc2nnc(-c3cccnc3)n2n1 (configuration not stated) | -8.08
COC(=O)c1cc2oc(C)cc2n1CC(=O)Nc1ccc(C)c(C)c1 | -13.2
CCCNC(=O)C1CCN(c2ccc(S(=O)(=O)N3CCOCC3)cc2Cl)CC1 | -33.2
Cc1onc(-c2ccccc2Cl)c1C(=O)NNC(=O)C1CCN(Cc2ccccc2)CC1 | -18.2
CCn1c(-c2cccc(Br)c2)n[nH]c1=S | 12.4
COC(=O)CNC(=O)c1ccc(=O)oc1 | -10
COc1ccc(Cl)cc1N(C)C(=O)CCNC(=O)Cn1cnc2ccccc2c1=O | 11
O=C(NCC1CC1)Nc1cccs1 | 9.59
Oc1ccc(-c2nc3ncccn3c2Nc2ccc3c(c2)OCCO3)cc1 | 11.8
COc1ccccc1NC(=O)CN1CCN(c2ccccc2)CC1 | -5.44
COc1ccccc1NC(=O)Cn1cnc2c(nnn2-c2ccc(C)cc2)c1=O | 7.57
CCN(CC)CCN(C(=O)c1cccc([N+](=O)[O-])c1)c1nc2ccc(OC)cc2s1 | 39.5
COc1ccc2nc(NC(=O)Nc3ccccc3)sc2c1 | -19.3
O=C(N/N=C/c1ccc(-c2ccc(Br)cc2)o1)c1ccc2c(c1)OCO2 | -16.7
Cc1nc(C)c(-c2ccc(SCc3ccccc3C)nn2)s1 | -5.23
CCCC(=NCc1ccccc1)C1=C(O)C(C(=O)OC)C(C)(C)CC1=O (configuration not stated) | 7.33
Cc1noc(C)c1CCC(=O)N1CCCC(CCC(=O)NCc2ccc(F)c(F)c2)C1 (configuration not stated) | -3.73
CC(C)CNC(CC(=O)O)c1ccccc1 (configuration not stated) | 1.77
CCc1c(C)n([O-])c2c([n+]1=O)CCCCC2 | -29.8
COCc1cc(=O)n2[nH]c(C)nc2n1 | 15.9
O=C(CN1C2=NCCN2c2ccccc21)c1ccco1 | 13

Compound | inhibition [%]
O=C(CC1(O)C(=O)Nc2ccc(Br)cc21)c1ccc2c(c1)OCO2 (configuration not stated) | -17.7
COc1ccc(NS(=O)(=O)c2cc(NC(=O)c3ccc(C)s3)ccc2N2CCOCC2)cc1 | 11.5
CCOc1ccc(-c2c[n+]3c(n2-c2ccccc2)CCCCC3)cc1 | 5.49
COc1ccc(C2C(C#N)=C(N)Oc3n[nH]c(C)c32)cc1CSc1ccccn1 (configuration not stated) | 30.4
CCCCc1cc(=O)oc2cc(C)c(CN3CCCC3)c(O)c12 | 4.75
CC(C)c1ccc2oc(=O)cc(CN3CCN(c4ccc(F)cc4)CC3)c2c1 | -10.1
CCN(CC)CCOC(=O)c1ccc(N/C=C(/C#N)c2nc(-c3ccc(OC)c(OC)c3)cs2)cc1 | -49.6
O=C(CSC1=NCCS1)Nc1nc2c(s1)CCCC2 | -13.1
CC(=O)Nc1cc(-c2ccc(Cl)cc2)[nH]n1 | 14.5
CC(=O)c1c(C)nc(-c2cccc([N+](=O)[O-])c2)n1O | 13.7
O=C(CSc1cccc2cccnc12)Nc1ccc(S(=O)(=O)N2CCOCC2)cc1 | 0.8
Cc1ccc(C(=O)NCC(=O)NCCc2ccc(S(N)(=O)=O)cc2)s1 | -6.17
N#Cc1nc(COc2ccc(Br)cc2)oc1NCCCn1ccnc1 | 39.4
O=C1CCCN1c1ccc(CNS(=O)(=O)c2ccc(F)cc2)cc1 | 17.6
COc1cccc(-c2nc(CS(=O)CC(=O)NCCCOC(C)C)c(C)o2)c1 (configuration not stated) | -12
COc1ccccc1C(=O)Nc1nnc(-c2ccc(Cl)cc2)o1 | 33.4
COc1ccc(S(=O)(=O)NCCSCc2ccco2)cc1Cl | 15.2
O=C(N/N=C\c1c[nH]c2ccccc12)c1ccc(O)cc1 | 37
Cn1c(N/N=C/c2c[nH]c3ccccc23)nc2ccccc21 | 15.1
COc1cc(C(=O)N/N=C/c2coc3ccccc3c2=O)cc(OC)c1OC | 37.1
